# FLuc modulator – firefly luciferase modulation, counter-screen for miR-21 project. Potency, µM (titrated, usually from 57.5 µM), for inactives: top-dose activity change, negative = inhibition, usual class: inhibitors. P08659. purified FLuc, Km substrates, luminescence inhibition. AID 588342. 360,000 tested, 6.9% active;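 further: plate controls were vehicle for no effect and reference inhibitor for full effect; nearly all actives have a fitted effect of over 55% in size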
# Target sequence (P08659 whole entry, looked up): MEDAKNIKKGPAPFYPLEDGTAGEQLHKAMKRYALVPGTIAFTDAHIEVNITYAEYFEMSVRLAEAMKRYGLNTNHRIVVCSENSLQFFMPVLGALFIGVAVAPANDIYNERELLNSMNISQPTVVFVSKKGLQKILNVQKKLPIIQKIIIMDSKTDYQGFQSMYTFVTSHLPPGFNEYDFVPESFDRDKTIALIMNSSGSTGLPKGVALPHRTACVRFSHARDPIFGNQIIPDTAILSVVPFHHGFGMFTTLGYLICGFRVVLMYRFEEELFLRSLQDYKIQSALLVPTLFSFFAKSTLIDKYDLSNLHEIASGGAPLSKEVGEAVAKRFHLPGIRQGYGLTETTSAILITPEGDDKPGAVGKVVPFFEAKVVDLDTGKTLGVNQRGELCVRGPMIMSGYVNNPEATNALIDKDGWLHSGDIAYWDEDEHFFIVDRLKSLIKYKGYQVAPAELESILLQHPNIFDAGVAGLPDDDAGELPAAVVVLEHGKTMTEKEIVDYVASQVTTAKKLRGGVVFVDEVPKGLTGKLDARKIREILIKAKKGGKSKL
#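 Purified P. pyralis luciferase, 10 nM final, with Km-level 10 uM D-luciferin and 10 uM ATP in 50 mM Tris acetate pH 7.5, 10 mM Mg acetate, 0.01% Tween-20, 0.05% BSA; 6-point qHTS titration about 60 µM downward; luminescence read.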
# ELG1 genotoxic – inducers of genotoxicity in HEK293T ELG1-luciferase cells; HEK293T ELG1-luciferase reporter, luminescence, 16 h; Potency, µM (titrated, usually from 46 µM), for the others: at the top dose activity change, positive = activation, usual class: activators; 330,000 tested, 1.3% active; further: % of control where 0% means no effect; nearly all actives have a fitted effect of over 60% in size
#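 DMSO vehicle served as control against compound-treated ELG1-luciferase HEK293T cells; exposure lasted 16 hr at 37 °C and 5% CO2, followed by ONE-Glo luminescence detection after 30 min.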
# SMN2 splice enh – SMN2 splice variant enhancement | HEK293 SMN2-luciferase splicing reporter, luminescence, 30-36 h | Potency, µM (top dose mostly 46.1 µM), inactives show top-dose activity change, positive = activation, hits mostly activators | 210,000 tested, 2.8% active; further: % of control where 0% means no effect; nearly all actives have a fitted effect of over 55% in size
#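 qHTS luciferase splicing reporter: luminescence rises when SMN2 exon 7 is included in transfected HEK293 cells. Compound exposure lasted 30-36 h at 37C, with 4.5 mM final sodium butyrate as control, followed by a ONE-Glo read.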
# ELG1 repair inh – blocks ELG1-dependent DNA repair in HEK293T cells; HEK293T ELG1-luciferase reporter, luminescence, 16 h; DNA damage induced by 5-fluorouridine; Potency, µM (series often up to 46.1 µM), for inactives: at the highest dose activity change, negative = inhibition, hits mostly inhibitors; 330,000 tested, 2.3% active; AID 504467; further: on the % scale 0 is the no-effect control and ±100 the full control effect; nearly all actives have a fitted effect of over 55% in size
#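 Step one: seed 2,000 cells per well. Step two: pin-transfer compound or DMSO alongside 5-fluorouridine. Step three: incubate 16 hr, 37 °C, 5% CO2. Step four: add ONE-Glo, wait 30 min, read luminescence.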
# Rab9 prom act – activates the Rab9 promoter; Huh7 Rab9 promoter-luciferase reporter, luminescence, 24 h; Potency, µM (series often up to 9.22 µM), for the others: top-dose activation, negative = inhibition, most hits filed as activators; 320,000 tested, 2.8% active; further: % of control where 0% means no effect; nearly all actives have a fitted effect of over 60% in size
#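 Stable Rab9-luc Huh7, 1500 cells/well, 2 h settle; cmpd in DMSO, 24 h, 37 °C/5% CO2; luciferase reagent 10 min RT; luminescence.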
# NPC1 prom act – activates the NPC1 promoter; Huh7 NPC1 promoter luciferase reporter, 24 h; Potency, µM (titrated, usually from 9.22 µM), without a hit: at the highest dose activation, most hits filed as activators; 320,000 tested, 2.4% active; further: % of control where 0% means no effect; nearly all actives have a fitted effect of over 60% in size
#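 Stably transfected Huh7 (NPC1 promoter→luciferase), 1500 cells/well in Opti-MEM + 10% FBS, 2 h settle, then compound 24 h at 37 °C. Luminescence after 10 min with Amplite reagent.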
# Starred values were filed as active, the others as inactive; ? = inconclusive; / = not tested or not shown. An excerpt weighted towards active compounds, which were near 9.3% of everything screened. The call rests on the fitted dose curve; in most records, active means well fitted curve in the direction sought with a large enough effect; inconclusive means small, poorly fitted or top-dose-only effect, or another doubt; inactive means no such curve, though single readings can be large; an effect the other way counts as inactive or inconclusive. Potency means the concentration at half of the fitted maximal effect.
SMILES,FLuc modulator,ELG1 genotoxic,SMN2 splice enh,ELG1 repair inh,Rab9 prom act,NPC1 prom act
CC1C/C(=C/c2ccco2)C(=O)/C(=C/c2ccco2)C1 (centres undefined),?,?,-2%,-19%,-1%,-1%
NC(=O)c1sc2nc(N3CCOCC3)c3c(c2c1N)CCCC3,8%,-2%,-1%,?,-2%,-4%
CCOc1cc2c(cc1OCC)C(CC(=O)O)N(C(=O)Nc1ccccc1C(F)(F)F)CC2 (centres undefined),-19%,/,/,/,/,/
COc1ccc(-c2cc(C(=O)N3CCN(c4cccc(C)c4C)CC3)c3ccccc3n2)cc1OC,?,-35%,/,?,-3%,-1%
COc1cc(C(=O)N/N=C/c2cccc(Oc3ccccc3)c2)ccc1O,17µM*,5%,/,-1%,4%,-4%
O=C(O)c1ccc(N/N=C/c2ccc3c(c2)OCO3)cc1,0.095µM*,?,/,?,-59%,-38%
CCOC(=O)c1cnn(-c2ccc(NS(=O)(=O)c3ccc(Cl)cc3)cc2)c1C(F)(F)F,3%,-6%,/,23µM*,-10%,-1%
O=C(c1cnccn1)N1CCC2(CCCN(c3ncccn3)C2)CC1,/,/,20%,/,/,/
CN(C)S(=O)(=O)N(CC(=O)Nc1ccc2ccccc2c1)c1ccccc1,-20%,-8%,-5%,23µM*,-5%,-2%
CCn1c(SCc2nc3ccccc3s2)nnc1-c1ccccc1,15µM*,13µM*,-3%,?,1%,3%
Cc1cc(=O)[nH]c(SCn2nnc3ccccc3c2=O)n1,1%,3%,12%,26%,-11%,-1%
CS(=O)(=O)Nc1ccc(C(=O)Nc2ccc(S(=O)(=O)N3CCCCC3)cc2)cc1,-9%,-6%,/,?,2%,2%
COc1ccc(N2CCN(C(=O)Cc3csc(NC(=O)Nc4ccccc4OC)n3)CC2)cc1,?,-12%,/,16µM*,-8%,-6%
CCOC(=O)c1ccccc1NC(=O)Cn1cnc2c(nnn2-c2ccc(C)cc2)c1=O,1%,-7%,-24%,0%,1%,4%
CCOc1ccc(S(=O)(=O)NCC2CCCO2)cc1NC(=O)c1ccccc1F (centres undefined),1%,15%,/,9%,4%,0%
Cc1ccc(CNC(=O)[C@H](C)N2C(=O)N3CCc4c([nH]c5ccccc45)[C@@]3(C)C2=O)cc1,10%,0%,/,?,-13%,-3%
O=C(NNC(=O)c1cccs1)c1ccc2ccccc2c1,-18%,?,10%,?,?,18%
Cn1ccsc1=NC(=O)c1cccc(OC(F)F)c1,15µM*,?,/,?,?,3.5µM*
CCn1c(SCC(=O)Nc2ccccc2)nc2c([nH]c3ccccc32)c1=O,-1%,/,/,/,/,/
COC(=O)c1ccc(/C=C(\C#N)c2ccccn2)cc1,2.4µM*,2.6µM*,?,?,0.89µM*,1.1µM*
O=C(/C(C=Nc1cccc(C(F)(F)F)c1)=C(/O)c1ccco1)C(F)(F)F,24µM*,?,?,?,0%,-2%
CC(=O)Nc1ccc(OCC(O)Cn2c3ccccc3c3ccccc32)cc1 (centres undefined),?,-9%,-16%,18µM*,-1%,-3%
O=C(c1cc(-c2cccc(Cl)c2)on1)N1CCCCCC1,11µM*,21µM*,/,?,2.8µM*,2.5µM*
COc1nc(-c2ccccc2)ccc1-c1noc(-c2ccc(F)cc2)n1,4%,-1%,12%,5%,11%,0%
COc1ccc(N2C(=O)c3ccccc3NC2(C)C)cc1,-2%,-2%,8.9µM*,?,?,?
SMILES,FLuc modulator,ELG1 genotoxic,SMN2 splice enh,ELG1 repair inh,Rab9 prom act,NPC1 prom act
O=C(CCc1nc2ccccc2[nH]1)NC1CCCCC1,3%,-4%,-4%,1%,0%,-5%
Cc1ccc(NC(=O)c2cc(NC(=O)C3CC=CCC3C(=O)O)ccc2N2CCOCC2)cc1 (centres undefined),-3%,-2%,-7%,0%,-1%,-2%
O=C(Nc1cccc(-c2nnc(-c3ccco3)o2)c1)C(c1ccccc1)c1ccccc1,-2%,-12%,-6%,13µM*,-3%,-2%
O=C(N/N=C/c1ccsc1)c1ccc2ccccc2n1,21µM*,13%,27%,?,?,22%
O=c1c2c(-c3ccccc3)csc2ncn1/N=C/c1c2ccccc2cc2ccccc12,-1%,-17%,-15%,?,3%,-1%
CCc1ccc(-n2nc(CO)c(C(=O)NC)n2)cc1,15µM*,/,?,/,/,/
CCN1CCN(Cc2ccc(NC(=O)Nc3ccccc3OC)cc2)CC1,11µM*,18µM*,/,?,?,?
COC(=O)/C=C1\S/C(=N/N=C/c2ccc(Cl)cc2)NC1=O,11µM*,-1%,/,1%,-2%,-3%
Cc1ccc2scc(N3CCC(C)CC3)c(=O)c2c1,1.2µM*,/,/,/,/,/
Cc1cc(C)n(CCC(=O)N/N=C/c2cccc([N+](=O)[O-])c2)n1,-2%,0%,/,-7%,1%,-6%
CC1CCCN(c2ccc(C(=O)NCC3CCCO3)cn2)C1 (centres undefined),?,16%,13µM*,?,?,?
CC1CN(C(=S)NC(=O)c2ccc([N+](=O)[O-])cc2)CC(C)O1 (centres undefined),4%,0%,12%,?,-4%,-2%
CCSc1nc2ccccc2n1CC(=O)OC,-1%,-1%,-9%,13%,-3%,1%
CC(C)(C)NS(=O)(=O)c1cc(C(=O)O)ccc1Cl,-8%,0%,3%,-4%,-4%,-3%
COCC(=O)N(CCc1ccccc1)Cc1cc2cc(C)ccc2nc1Cl,-6%,-2%,/,-13%,2%,-5%
CCOc1ccc(-c2nc(CSCC(=O)N3CCN(C(=O)c4ccco4)CC3)c(C)o2)cc1,19µM*,-1%,-26%,-14%,21%,30%
O=C(Nc1ccc2c(c1)oc1ccccc12)c1cccnc1,6µM*,16%,6%,?,?,?
COc1ccccc1-c1ccc(SCC(=O)N2CCOCC2)nn1,2%,4%,1%,9%,3%,-6%
CN(C)S(=O)(=O)c1ccc(NC(=O)COC(=O)C2COc3ccccc3O2)cc1 (centres undefined),3%,2%,13%,-5%,-2%,2%
COc1ccc(CNC(=O)COc2cc3c(c4oc(=O)cc(C)c24)CCC(C)(C)O3)cc1OC,-6%,-3%,/,?,-6%,1%

# High-throughput results (PubChem)
